Laboratory results published in PubChem BioAssay (NCI).
The panel holds about 83,000 compounds, 20% with a hit somewhere; the sample as a whole holds those more often.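 Cells were grown in 96-well plates and exposed to the test compound at a single concentration for 48 hours; results are reported as percent growth, with values below 10 considered active.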 Unmarked numbers belong to inactive results. Activity calls are given as the source filed them.

Columns and labels:
Experiment in all cases: NCI-60 one-dose screen, 48 h (100 = growth as untreated, 0 = no growth, -100 = all killed)
Details in all cases: 10 µM unless noted
SK-MEL-2 melanoma = system: SK-MEL-2 melanoma
EKVX NSCLC = system: EKVX NSCLC
SN12C renal = system: SN12C renal
UO-31 renal = system: UO-31 renal
TK-10 renal = system: TK-10 renal
ACHN renal = system: ACHN renal
A498 renal = system: A498 renal
CCRF-CEM leukemia = system: CCRF-CEM leukemia
MOLT-4 leukemia = system: MOLT-4 leukemia
RPMI-8226 leukemia = system: RPMI-8226 leukemia
OVCAR-8 ovarian = system: OVCAR-8 ovarian
OVCAR-5 ovarian = system: OVCAR-5 ovarian
OVCAR-4 ovarian = system: OVCAR-4 ovarian
SK-OV-3 ovarian = system: SK-OV-3 ovarian
OVCAR-3 ovarian = system: OVCAR-3 ovarian
HS 578T breast = system: HS 578T breast
IGROV1 ovarian = system: IGROV1 ovarian
NCI/ADR-RES ovarian = system: NCI/ADR-RES ovarian
SR leukemia = system: SR leukemia

SMILES	growth (SK-MEL-2 melanoma)	growth (EKVX NSCLC)	growth (SN12C renal)	growth (UO-31 renal)	growth (TK-10 renal)	growth (ACHN renal)	growth (A498 renal)	growth (CCRF-CEM leukemia)	growth (MOLT-4 leukemia)	growth (RPMI-8226 leukemia)	growth (OVCAR-8 ovarian)	growth (OVCAR-5 ovarian)	growth (OVCAR-4 ovarian)	growth (SK-OV-3 ovarian)	growth (OVCAR-3 ovarian)	growth (HS 578T breast)	growth (IGROV1 ovarian)	growth (NCI/ADR-RES ovarian)	growth (SR leukemia)
O=CN(SSN(C=O)C1CCCCC1)C1CCCCC1	111%	95.3%	99.7%	60.6%	106%	105%	116%	111%	65.2%	120%	104%	113%	101%	113%	107%	112%			
O=C(N=c1oc2ccccc2cc1-c1cc2ccccc2[nH]1)Nc1ccc(Cl)cc1	113%	88.1%	92.6%	61.2%	151%	91.3%	121%	109%	95.8%	88.3%	99.7%	101%	91.9%	89.4%	103%	96.5%	59.7%	98.7%	
CC1Cc2ccccc2N1NC(=O)c1ccc(Cl)c(S(N)(=O)=O)c1 (stereo unspecified)	99.4%	108%	96.3%	83.6%	101%	98%	114%	95.9%	86.5%	101%	104%	105%	98.7%	98.4%	119%	107%	98.6%	101%	
Cc1c(C(=O)N[C@@H](Cc2ccccc2)C(=O)C(=O)NCc2ccc(F)cc2)[nH]c2ccccc2c1=O	108%	85.3%	78.9%	106%	107%	97.8%	75.8%	103%	87.5%	87.9%	102%	104%	90.6%	99.6%	102%	105%	96.8%	102%	
c1cc2nc(-c3cn[nH]c3)c3c(c2cc1-c1cn[nH]c1)C1CCC3C1 (stereo unspecified)	92.4%	46.3%	66%	40.3%	97.4%	44.9%	-6.11% (active)	69%	63%	50.6%	59.3%	67.8%	83.9%	60.2%	75.5%	23.2%	48.6%	64.8%	
COc1ccc(C(=O)N=Nc2c(O)n(C)c3ccccc23)cc1	114%	77%	94.5%	69.3%	146%	91.4%	99.5%	94.2%	99.9%		95.6%	105%	91.9%	87.2%	104%	99.5%	90.2%	91.5%	80.5%
C=CCNc1ccc2c3c(cccc13)C(=O)N(N1C(=O)c3cccc4cccc(c34)C1=O)C2=O	107%	92.8%	101%	81.1%	105%	103%	119%	109%	101%	109%	100%	101%	107%	108%	108%	97.2%	103%	101%	
O=C(N/N=C/[C@H](O)[C@@H](O)[C@@H](O)[C@H](O)CO)c1ccc(NC(=O)c2cccnc2)cc1	109%	107%	99.4%	92.5%	106%	103%	107%	103%	114%		105%	106%	102%	108%	120%	108%	110%	106%	103%
CC([C@H]1CCC2C3CCC4C(=O)C(NC=O)=CC[C@]4(C)C3CC[C@@]21C)N(C)C (stereo partly specified)	82.3%	30.5%	42%	-65% (active)	84.1%	58.2%	65.1%	28.7%	41.2%		55.9%	93.2%	6.05% (active)	75.8%	24.6%	33.6%	37.8%	57.5%	54.3%
Cc1ccc(-c2nc(SCC(=O)Nc3nc(-c4ccc(Cl)cc4)cs3)[nH]c(=O)c2C#N)cc1	82.9%	101%	110%	88.4%	103%	101%	85.2%	103%	90.4%	103%	92.3%	94.3%	111%	100%	115%	90.5%	105%	109%	
C=C1CC[C@@]2(C#N)[C@H]3[C@H](CC[C@@H]2C)[C@@H](C)C[C@@H](CC(C)(C)C#N)[C@H]13	61.3%	32.9%	60.7%	14%	50.6%	28%	51.1%	22%	29.3%	40.3%	49.1%	48.5%	37.7%	46.1%	51%	30.2%	42.9%	35.4%	
NC(=O)Nc1ccc2ncnc(Nc3ccc(Cl)cc3)c2c1	127%	22.4%	81.9%	58%	26.5%	47.4%	43.4%	96%	71.2%	101%	89.5%	83.6%	91.9%	30.2%	74.2%	87.8%	61%	88.7%	
COc1cc2cc(Oc3ccc(NC(=O)Nc4ccc(Cl)c(C(F)(F)F)c4)cc3)c(C)nc2cc1OCCN1CCOCC1	31.4%	17.2%	10.1%	28.2%	42.8%	10%	41.5%	10.4%	-4.07% (active)		13.4%	55.6%	31.6%	31%	16.5%	72.6%	34.7%	11.4%	-1.99% (active)
CCN1C(=O)N(CC)C2Nn3c(s/c(=C4\C(=O)Nc5ccccc54)c3=O)=NC21 (stereo unspecified)	61.2%	83.2%	49.8%	54.8%	13.7%	53.7%	-2.29% (active)	35.9%	59%	53.2%	43.6%	66.4%	54.9%	75.8%	10.5%	34.7%	52.3%	73%	
Cc1ccc(-c2nc(N3CCN(C(=O)c4ccc(OC(F)(F)F)cc4)CC3)c3ccccc3n2)cc1	102%	88.5%	90.5%	53.7%	90.6%	89.5%	63.7%	75.3%	56.8%		90.3%	97.8%	106%	99.3%	93.9%	79.1%	85.6%	84.4%	78.5%
Cc1ccc(C(=O)NN2C(=O)CSC2c2cccc([N+](=O)[O-])c2)cn1 (stereo unspecified)	100%	98.7%	96.6%	14.9%	98.3%	92.2%	100%	90.8%	105%	82.7%		94.7%	95%	114%	92.9%	124%	73.3%	95.2%	109%
CCCCOc1nc2c(C)cccc2cc1-c1cc(-c2ccc(Cl)cc2)nc(-c2ccc(Cl)cc2)c1	102%	101%	96%	95.6%	108%	101%	90.4%	103%	103%		97.4%	96.6%	110%	103%	111%	92.4%	105%	108%	92.2%
COc1ccc(-c2[nH]c3ccc(OC)cc3c2/C=C(\C#N)S(=O)(=O)c2ccccc2)cc1	82.6%	36.8%	44.4%	42.2%	45.7%	41.4%	-5.52% (active)	2.56% (active)	17.6%		42.2%	63.3%	-20.8% (active)	31.9%	-1.23% (active)	13.4%		14.3%	28.1%
NC1=NC(c2cccc(Br)c2)c2sc3ccc(Cl)cc3c2N1 (stereo unspecified)	108%	85.5%	93.5%	62.8%	123%	92.9%	104%	121%	92.2%		102%	103%	93.5%	92.1%	99.2%	104%	77%		77.6%
CN1CCN(CC(=O)N2c3cccc4cccc(c34)N(C(=O)CN3CCN(C)CC3)C2c2cn(-c3ccccc3)nc2-c2cccc([N+](=O)[O-])c2)CC1	-47.6% (active)	17.8%	-21.5% (active)	26.2%	-19.4% (active)	-31.1% (active)	44.6%	-32% (active)	-11.6% (active)		-8.45% (active)	20.5%	-21.8% (active)	-14.4% (active)	-57.6% (active)	28.6%	4.75% (active)	72.4%	-17.2% (active)
